# Experimental data from the supplement of paper PMC8728848.
# Shown is part of a subset that was picked to be rich in the strongest signals.
# How the values were obtained:
# Assay in all cases: glycan array binding signal (z-score within array); higher = stronger binding
# Conditions in all cases: glycan notation: IUPAC condensed, linker removed
# Fuc(a1-2)Gal(b1-3)GalNAc = biological target: Fuc(a1-2)Gal(b1-3)GalNAc
# How it was run: (§1)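 Columns mapping to the same glycan were averaged after glycan names were converted to IUPAC-condensed notation. The data come from 3228 arrays in the Consortium for Functional Glycomics database, limited to those with an available protein sequence. Binding is reported as a within-array Z-score averaged across arrays of one protein sequence and across linkers.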
# [1] = biological target: Fuc(a1-2)[Gal(a1-3)]Gal(b1-3)GlcNAc
# How it was run: as §1
# [2] = biological target: Fuc(a1-2)[GalNAc(a1-3)]Gal(b1-4)[Fuc(a1-3)]GlcNAc
# How it was run: as §1
# [3] = biological target: Fuc(a1-3)[Gal(b1-4)]GlcNAc(b1-3)Gal(b1-3)[Fuc(a1-4)]GlcNAc
# How it was run: as §1
# [4] = biological target: Fuc(a1-3)[Gal(b1-4)]GlcNAc(b1-4)Gal(b1-4)[Fuc(a1-3)]GlcNAc
# How it was run: as §1
# Fuc(b1-3)GlcNAc = biological target: Fuc(b1-3)GlcNAc
# How it was run: as §1
# [5] = biological target: Gal(a1-3)[Gal(a1-4)]Gal(b1-4)GlcNAc
# How it was run: as §1
# [6] = biological target: Gal(b1-3)[Fuc(a1-4)]GlcNAc(b1-3)Gal(b1-4)[Fuc(a1-3)]GlcNAc
# How it was run: as §1
# [7] = biological target: Gal(b1-4)GalNAc(b1-3)[Fuc(a1-2)]Gal(b1-4)GlcNAc
# How it was run: as §1
# [8] = biological target: Gal(b1-4)GlcNAc(b1-3)Gal(b1-4)GlcNAc(b1-3)Gal(b1-4)GlcNAc
# How it was run: as §1
# [9] = biological target: Gal(b1-4)GlcNAc(b1-3)[Gal(b1-4)GlcNAc(b1-6)]GalNAc
# How it was run: as §1
# Gal3S(b1-3)GalNAc = biological target: Gal3S(b1-3)GalNAc
# How it was run: as §1
# Gal3S(b1-4)Glc6S = biological target: Gal3S(b1-4)Glc6S
# How it was run: as §1
# Gal3S6S(b1-4)GlcNAc = biological target: Gal3S6S(b1-4)GlcNAc
# How it was run: as §1
# GalNAc(a1-3)GalNAc = biological target: GalNAc(a1-3)GalNAc
# How it was run: as §1
# [10] = biological target: GlcNAc(a1-3)Gal(b1-4)GlcNAc
# How it was run: as §1
# [11] = biological target: GlcNAc(b1-3)[GlcNAc(b1-4)][GlcNAc(b1-6)]GlcNAc
# How it was run: as §1
# [12] = biological target: Man(a1-2)Man(a1-2)Man(a1-3)[Man(a1-2)Man(a1-3)[Man(a1-2)Man(a1-6)]Man(a1-6)]Man(b1-4)GlcNAc(b1-4)GlcNAc
# How it was run: as §1
# [13] = biological target: Neu5Ac(a2-3)Gal(b1-3)GlcNAc(b1-3)Gal(b1-4)GlcNAc
# How it was run: as §1
# [14] = biological target: Neu5Ac(a2-3)Gal(b1-4)GlcNAc6S
# How it was run: as §1
# [15] = biological target: Neu5Ac(a2-3)[Neu5Ac(a2-6)]GalNAc
# How it was run: as §1
# [16] = biological target: Neu5Ac(a2-8)Neu5Ac(a2-8)Neu5Ac(a2-3)[GalNAc(b1-4)]Gal(b1-4)Glc
# How it was run: as §1
# [17] = biological target: Fuc(a1-2)Gal(b1-3)GalNAc(b1-3)Gal(a1-4)Gal(b1-4)Glc
# How it was run: as §1
# [18] = biological target: Fuc(a1-2)Gal(b1-4)GlcNAc(b1-3)Gal(b1-4)GlcNAc
# How it was run: as §1
# Gal(a1-4)Gal(b1-4)Gal = biological target: Gal(a1-4)Gal(b1-4)Gal
# How it was run: as §1
# Gal(a1-4)Gal(b1-4)GalNAc = biological target: Gal(a1-4)Gal(b1-4)GalNAc
# How it was run: as §1
# [19] = biological target: Gal(b1-3)GalNAc(b1-3)Gal(b1-4)Glc
# How it was run: as §1
# Gal(b1-4)Glc6S = biological target: Gal(b1-4)Glc6S
# How it was run: as §1
# [20] = biological target: Gal(b1-4)GlcNAc(b1-3)GalNAc
# How it was run: as §1
# Gal6S(b1-4)Glc = biological target: Gal6S(b1-4)Glc
# How it was run: as §1
# [21] = biological target: Man(a1-2)Man(a1-2)Man(a1-3)[Man(a1-2)Man(a1-6)[Man(a1-3)]Man(a1-6)]Man(b1-4)GlcNAc(b1-4)GlcNAc
# How it was run: as §1
# Man(a1-3)[Man(a1-6)]Man = biological target: Man(a1-3)[Man(a1-6)]Man
# How it was run: as §1
# [22] = biological target: Neu5Ac(a2-3)Gal(b1-3)GalNAc6S
# How it was run: as §1
# [23] = biological target: Neu5Ac(a2-3)Gal(b1-4)GlcNAc(b1-3)Gal(b1-4)[Fuc(a1-3)]GlcNAc
# How it was run: as §1
# Neu5Ac(a2-3)GalNAc = biological target: Neu5Ac(a2-3)GalNAc
# How it was run: as §1
# [24] = biological target: Neu5Gc(a2-6)Gal(b1-4)GlcNAc
# How it was run: as §1
Binder,glycan array binding signal (z-score) (Fuc(a1-2)Gal(b1-3)GalNAc),glycan array binding signal (z-score) [1],glycan array binding signal (z-score) [2],glycan array binding signal (z-score) [3],glycan array binding signal (z-score) [4],glycan array binding signal (z-score) (Fuc(b1-3)GlcNAc),glycan array binding signal (z-score) [5],glycan array binding signal (z-score) [6],glycan array binding signal (z-score) [7],glycan array binding signal (z-score) [8],glycan array binding signal (z-score) [9],glycan array binding signal (z-score) (Gal3S(b1-3)GalNAc),glycan array binding signal (z-score) (Gal3S(b1-4)Glc6S),glycan array binding signal (z-score) (Gal3S6S(b1-4)GlcNAc),glycan array binding signal (z-score) (GalNAc(a1-3)GalNAc),glycan array binding signal (z-score) [10],glycan array binding signal (z-score) [11],glycan array binding signal (z-score) [12],glycan array binding signal (z-score) [13],glycan array binding signal (z-score) [14],glycan array binding signal (z-score) [15],glycan array binding signal (z-score) [16],glycan array binding signal (z-score) [17],glycan array binding signal (z-score) [18],glycan array binding signal (z-score) (Gal(a1-4)Gal(b1-4)Gal),glycan array binding signal (z-score) (Gal(a1-4)Gal(b1-4)GalNAc),glycan array binding signal (z-score) [19],glycan array binding signal (z-score) (Gal(b1-4)Glc6S),glycan array binding signal (z-score) [20],glycan array binding signal (z-score) (Gal6S(b1-4)Glc),glycan array binding signal (z-score) [21],glycan array binding signal (z-score) (Man(a1-3)[Man(a1-6)]Man),glycan array binding signal (z-score) [22],glycan array binding signal (z-score) [23],glycan array binding signal (z-score) (Neu5Ac(a2-3)GalNAc),glycan array binding signal (z-score) [24]
"Tim-4 (Mus musculus), Q6U7R4 (protein) MSKGLLLLWLVTELWWLYLTPAASEDTIIGFLGQPVTLPCHYLSWSQSRNSMCWGKGSCPNSKCNAELLRTDGTRIISRKSTKYTLLGKVQFGEVSLTISNTNRGDSGVYCCRIEVPGWFNDVKKNVRLELRRATTTKKPTTTTRPTTTPYVTTTTPELLPTTVMTTSVLPTTTPPQTLATTAFSTAVTTCPSTTPGSFSQETTKGSAFTTESETLPASNHSQRSMMTISTDIAVLRPTGSNPGILPSTSQLTTQKTTLTTSESLQKTTKSHQINSRQTILIIACCVGFVLMVLLFLAFLLRGKVTGANCLQRHKRPDNTEDSDSVLNDMSHGRDDEDGIFTL",-0.114,0.285,0.089,0.006,-0.188,-0.139,-0.083,-0.25,-0.661,-0.396,-0.345,2.34,1.82,1.9,-0.157,-0.514,1.75,0.032,-0.953,-0.51,-0.437,1.32,,,,,,,,,,,,,,
"RNase 1 (Bos taurus), P61823 (protein) MALKSLVLLSLLVLVLLLVRVQPSLGKETAAAKFERQHMDSSTSAASSSNYCNQMMKSRNLTKDRCKPVNTFVHESLADVQAVCSQKNVACKNGQTNCYQSYSTMSITDCRETGSSKYPNCAYKTTQANKHIIVACEGNPYVPVHFDASV",-0.157,,,,,,,,,,,,,,,,,,,,,,1.93,-0.225,7.93,8.87,0.641,-0.14,-0.22,-0.073,-0.153,-0.147,-0.195,-0.22,-0.24,-0.201
